In PubChem BioAssay AID1159580 (chemical genetic matrix, 2015):
Hit rate of the full screen: of about 5,500 compounds, about 2,000 (36%) were called active. Another 18% or so got no clear call; they are omitted. Rule as the data show it: active = normalized growth mostly below about 0.91 (no sharp cut-off); inconclusive = no clear call, values can overlap the other calls; inactive = mostly above about 0.92. This is one part of the list.

Assay: chemical genetic growth profiling, strain panel (AID 1159580);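 also: tested at 20 µM; growth read once vehicle control cultures reached saturation at 30 °C; 1 = growth at the plate median or of vehicle wells; lower values mean less growth of the strain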
Conditions: S. cerevisiae deletion strains, growth OD

Measured: normalized growth

CNCCCC1c2ccccc2C=Cc2ccccc21
inactive: locus YAL013W, strain DEP1, stronger effect = lower value 0.989 | locus YAL040C, strain CLN3, stronger effect = lower value 1.08 | locus YCL061C, strain MRC1 (second series), stronger effect = lower value 1 | locus YDR363W, strain ESC2, stronger effect = lower value 1.03 | locus YER002W, strain NOP16, stronger effect = lower value 1.01 | locus YHR030C, strain SLT2, stronger effect = lower value 0.974 | locus YHR079C, strain IRE1, stronger effect = lower value 0.965 | locus YJL095W, strain BCK1, stronger effect = lower value 0.959 | locus YJR066W, strain TOR1, stronger effect = lower value 0.954 | locus YJR075W, strain HOC1, stronger effect = lower value 0.985 | locus YLR113W, strain HOG1, stronger effect = lower value 0.956 | locus YMR307W, strain GAS1, stronger effect = lower value 1 | locus YNL153C, strain GIM3, stronger effect = lower value 1.02 | locus YNL175C, strain NOP13, stronger effect = lower value 1.01 | locus YNL183C, strain NPR1, stronger effect = lower value 0.924 | locus YNL197C, strain WHI3, stronger effect = lower value 1.02 | locus YNL224C, strain SQS1, stronger effect = lower value 1.06 | locus YOR083W, strain WHI5 (second series), stronger effect = lower value 1.04 | locus YOR231W, strain MKK1, stronger effect = lower value 0.976 | locus YPL055C, strain LGE1, stronger effect = lower value 1 | locus YPL256C, strain CLN2, stronger effect = lower value 0.945
